# Sampled rows, rich in hits. Any-hit rate of the full collection: about 6%.
# Tau fibril FP = tau fibrillization inhibition (FP); K18 P301L tau heparin fibrillization, Alexa594 FP, 6 h; Potency, µM (top dose mostly 57.7 µM), for inactives: top-dose activity, negative = inhibition, hits mostly inhibitors; 280,000 compounds, 0.39% hits; P10636; further: potency means the concentration at half of the fitted maximal effect; nearly all actives have a fitted effect of over 55% in size
# Target sequence (P10636 561-689 P618L limits assumed): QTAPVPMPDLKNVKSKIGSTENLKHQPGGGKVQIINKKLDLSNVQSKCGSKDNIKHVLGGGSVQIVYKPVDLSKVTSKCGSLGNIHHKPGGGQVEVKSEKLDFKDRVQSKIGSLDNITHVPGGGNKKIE
#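 K18 P301L tau (15 uM unlabeled/0.24 uM Alexa 594-labeled, final) + compound + heparin 20 uM final; 100 mM NaOAc pH 7; 6 hr 37 C; ThT 30 uM final added, 1 hr RT; FP ex 555/em 632 nm.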
# PLK1 PBD block = blocks phosphopeptide binding to human PLK1 polo-box domain | P53350 | 360,000 compounds, 2.8% hits | Plk1 PBD binding of FITC phosphopeptide, fluorescence polarization | AID 720504 | Potency, µM, for the others: max response, negative = inhibition, actives largely listed as inhibitors; further: potency means the concentration at half of the fitted maximal effect; series mostly up to about 57 µM; nearly all actives have a fitted effect of over 65% in size
# Tau fluor cs = counter-screen for tau fibril formation inhibitors. tau K18 P301L Alexa594 fluorescence, heparin fibrillization. Potency, µM (series often up to 57.7 µM), for the others: at the highest dose activity change, negative = decrease. 280,000 compounds, 0.93% hits; further: potency means the concentration at half of the fitted maximal effect; nearly all actives have a fitted effect of over 55% in size
#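 Human tau K18 P301L (15 uM unlabeled, 0.24 uM Alexa 594-labeled) in 100 mM sodium acetate pH 7 with 20 uM heparin, 6 hr at 37 C. ThT 30 uM added, 1 hr ambient; Alexa 594 FP and total fluorescence read at 555/632 nm.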
# VDR inh = vitamin D3 receptor (human) inhibition | P11473 | VDR-SRC2-3 peptide fluorescence polarization, 2 h | Potency, µM, inactives show max response, negative = inhibition, usual class: inhibitors | 400,000 compounds, 0.93% hits | AID 504847; further: potency means the concentration at half of the fitted maximal effect
# Target sequence (P11473 whole entry, looked up): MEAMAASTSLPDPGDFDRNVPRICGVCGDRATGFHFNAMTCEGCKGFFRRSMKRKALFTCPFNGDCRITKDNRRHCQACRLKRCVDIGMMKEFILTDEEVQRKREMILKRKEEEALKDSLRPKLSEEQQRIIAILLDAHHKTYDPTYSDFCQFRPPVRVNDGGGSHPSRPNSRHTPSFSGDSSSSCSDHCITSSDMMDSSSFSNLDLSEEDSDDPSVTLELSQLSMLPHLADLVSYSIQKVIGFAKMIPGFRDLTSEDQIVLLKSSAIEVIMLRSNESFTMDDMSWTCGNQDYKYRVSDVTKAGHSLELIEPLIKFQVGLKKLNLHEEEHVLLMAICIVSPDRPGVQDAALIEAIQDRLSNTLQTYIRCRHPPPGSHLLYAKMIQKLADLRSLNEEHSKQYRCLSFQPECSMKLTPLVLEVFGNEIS
#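 The screen uses fluorescence polarization to detect compounds that interfere with recruitment of the SRC2-3 coactivator peptide to VDR; plates are read after 2 h at room temperature.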
# Tau fibril ThT = blocks human tau fibril formation measured by thioflavin T; P10636; recombinant tau K18 P301L (four-repeat tau fragment), heparin-induced fibrillization, ThT fluorescence; Potency, µM (highest dose often 57.4 µM), for the others: top-dose activity, negative = inhibition, hits mostly inhibitors; 270,000 compounds, 2.1% hits; AID 1460; further: potency means the concentration at half of the fitted maximal effect; nearly all actives have a fitted effect of over 55% in size
#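 Heparin-induced (20 uM) aggregation of recombinant human K18 P301L tau, 15 uM unlabeled with 0.24 uM labeled, pH 7 acetate buffer, 6 hr at 37 C with compound. Fibrils quantified by 30 uM ThT fluorescence after 1 hr ambient incubation.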
# Sfp inh = blocks B. subtilis Sfp PPTase activity. Q9F4F7. Biochemical Sfp PPTase activity, qHTS. Potency, µM, for inactives: largest response in the series, negative = inhibition, most hits filed as inhibitors. 310,000 compounds, 3.5% hits;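 further: the enzyme is Sfp with the accession as filed and its product quenches rhodamine fluorescence; potency means the concentration at half of the fitted maximal effect; 0% = enzyme reaction without inhibitor and -100% = no enzyme wells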
#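 Fluorescence-quenching assay with 15 nM Sfp, 5 uM rhodamine-CoA and 12.5 uM BHQ-2-labelled ybbR peptide in pH 7.6 Hepes/MgCl2 buffer. Enzyme was pre-incubated with compound for 15 min at room temperature. Rate was taken from the 30-min fluorescence change (525/598 nm).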
# Sfp inh conf = confirmation of Bacillus subtilis Sfp PPTase inhibitors; 380 compounds, 79% hits; shares compounds with Sfp inh; Potency, µM (series often up to 114 µM), inactives show at the highest dose activity change, negative = inhibition, hits mostly inhibitors; Sfp PPTase enzymatic assay, qHTS titration;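 further: potency means the concentration at half of the fitted maximal effect; plate controls were uninhibited Sfp reaction for no effect and no enzyme control for full effect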
# Sfp PPTase gel = Inhibits B. subtilis Sfp phosphopantetheinylation; shares compounds with Sfp inh; purified Sfp, gel-based phosphopantetheinylation read-out; Potency, µM, usual class: inhibitors; 210 compounds, 20% hits; AID 2707;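 active means potency below 100 µM; inconclusive means dose-dependent response but potency above 100 µM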;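 further: band intensities scaled against SCH202676 control wells before curve fitting; potency is an IC50 for inhibitors of Sfp transfer activity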
# * = called active by the depositor; i = inactive; ? = inconclusive; . = no result given; ! = a repeat was not active; [ ] = dose if it differs, or a comment. Unless noted, the call rests on the fitted dose curve; in most records, active means well fitted curve in the direction sought with a large enough effect; inconclusive means small, poorly fitted or top-dose-only effect, or another doubt; inactive means no such curve, though single readings can be large; an effect the other way counts as inactive or inconclusive. Unless noted, on the % scale 0 is the no-effect control and ±100 the full control effect.
SMILES,Tau fibril FP,PLK1 PBD block,Tau fluor cs,VDR inh,Tau fibril ThT,Sfp inh,Sfp inh conf,Sfp PPTase gel
O=C1NC(c2ccccc2)(C(F)(F)F)SC2=CCCCCN12 (stereo not given),-14%,-5%,-4%,-2%,?,20µM*,47µM*,i
O=c1oc2ccccc2c(O)c1/C=N/c1ncccn1,6%,-11%,-19%,-14%,?,-13%,.,.
O=C(CSc1nnc(-c2cccnc2)n1Cc1ccccc1)NCc1ccco1,-5%,-13%,-1%,-20%,?,-6%,.,.
Cc1c(C(=O)OCC2CCCO2)[nH]c2c1C(=O)CC(c1ccco1)C2 (stereo not given),-7%,?,-9%,-11%,?,16µM*,37µM*,i
O=C(C=Cc1cccnc1)c1ccccc1,.,-9%,.,?,.,.,.,.
COc1ccc(-n2c(=O)c(-c3cccs3)nc3cnc(Oc4ccccc4)nc32)cc1,.,.,.,-4%,.,-27%,.,.
CCC(C)NCCCOc1ccc(C)cc1OC (stereo not given),-7%,-16%,-1%,-12%,3%,-6%,.,.
CC(=O)Nc1ccc(S(=O)(=O)Nc2ccc([N+](=O)[O-])cc2)cc1,-1%,.,-12%,6%,-10%,11%,.,.
N[C@@H](CO)C(=O)NNCc1ccc(O)c(O)c1O,.,.,.,32µM*,.,28µM*,?,19µM*
N#Cc1c(-c2ccccc2Cl)c2c([nH]c1=O)-c1ccccc1OC2,-4%,?,-7%,1%,7%,4%,.,.
COC(=O)[C@@H](N)Cc1ccc(O)cc1,-6%,.,-4%,.,-3%,-7%,.,.
S=C(Nc1cccc(Cl)c1)Nc1cccc2cnccc12,7%,27µM*,4%,71µM*,3%,1.4µM*,13µM*,?
COc1ccc(/C=C2/C(=O)N(Cc3ccccc3)N=C2C)cc1,4%,?,15%,?,3%,12%,.,.
Cn1nnc(NC(=S)NC(=O)c2ccco2)n1,10%,-23%,-7%,3%,-3%,6.3µM*,?,i
O=C(CCSc1ccccc1)Nc1ncccn1,5%,-9%,-2%,-4%,-9%,3%,.,.
C=C1C(=O)[C@]23[C@H](O)[C@H]1CC[C@H]2[C@@]12COC3(O)[C@H](O)[C@@H]1C(C)(C)CC[C@@H]2O,-7%,.,-1%,7.1µM*,-20%,13µM*,26µM*,?
O=C1CCCc2cc(S(=O)(=O)NCC3CCC(C(=O)Nc4ccc(Cl)cc4)CC3)ccc2N1 (stereo not given),-16%,.,-18%,0%,-7%,.,.,.
CC1/C(=C\c2ccc(Cl)cc2)C(=O)C2CC1C2(C)C (stereo not given),8%,2%,-12%,-11%,-16%,-7%,.,.
O=c1[nH]c(/C=C/c2cccc3ccccc23)nc2ccccc12,1%,-1%,-1%,-11%,-7%,-16%,.,.
CCN(CC)c1ccc(/C=C/c2nc3ccccc3s2)cc1,3%,.,?,.,?,18µM*,33µM*,i
C[C@@](Cc1ccc(O)c(O)c1)(NN)C(=O)O,?,-21%,?,?,14µM*!,20µM*!,?,6.2µM*
O[C@@H]1CCN2Cc3ccccc3N=C12,.,.,.,3.5µM*,.,2.8µM*,2.1µM*,0.69µM*
Cc1ccc(-c2nc3cnccn3c2Nc2c(C)cccc2C)o1,?,?,-19%,?,?,0.5µM*,4.2µM*,i
COc1ccc(-n2ccc(=O)c3c2CCCC3=O)cc1,0%,0%,-1%,-8%,-4%,-5%,.,.
Cc1cc(C)cc(NC(=O)N2CCC3(CC2)Oc2ccccc2C(=O)N3Cc2ccccc2F)c1,-1%,.,-22%,-3%,?,.,.,.
SMILES,Tau fibril FP,PLK1 PBD block,Tau fluor cs,VDR inh,Tau fibril ThT,Sfp inh,Sfp inh conf,Sfp PPTase gel
c1ccc(OCc2nnc3n2N=C(c2ccccc2)CS3)cc1,-6%,7.5µM*,-17%,?,?,16µM*,17µM*,.
Brc1ccccc1/C=N/Nc1ccccn1,10%,-6%,-2%,11%,0%,16%,.,.
c1ccc2c(c1)[nH]c1nc(SCCN3CCOCC3)nnc12,-1%,27µM*,2%,-1%,0%,4.5µM*,9.4µM*,.
Nc1c(C(=O)Nc2ccccc2)sc2nc(-c3cccnc3)ccc12,2%,.,-24%,.,?,7.9µM*,30µM*,?
CCCCN(CCCC)CC(O)c1cc(Cl)cc2c1-c1ccc(Cl)cc1/C2=C/c1ccc(Cl)cc1 (stereo not given),.,.,.,6%,.,45µM*,42µM*,?
N[C@@H](Cc1ccccc1)c1nnc2sc(SCc3ccccc3)nn12,-2%,-19%,0%,4%,-16%,45µM*,66µM*,.
CN1CCN(C(=O)CCCN2C(=O)/C(=C/c3ccc(Cl)cc3)SC2=S)CC1,.,0%,.,-7%,.,.,.,.
CCOC(=O)C(CC)Sc1c(CC)cnc2c1c(=O)n(C)c(=O)n2C (stereo not given),-15%,.,-10%,6%,-4%,.,.,.
COc1cccc(C(=O)N(Cc2cccc(F)c2)C2CCS(=O)(=O)C2)c1 (stereo not given),-7%,.,-6%,12%,5%,.,.,.
C1=C(c2ccccc2)CCN(c2nc3ccccc3n3cnnc23)C1,8%,-24%,-13%,-30%,?,28µM*,37µM*,.
CC(=O)N1CCN(c2ccc(NCc3ccc4c(c3)OCO4)cc2)CC1,?,-5%,?,?,16µM*,16µM*,21µM*,i
Cc1ccc(-c2csc(=S)n2CC(=O)OCC(=O)NC(C)C(C)C)cc1 (stereo not given),0%,-21%,-10%,-8%,-13%,4%,.,.
COc1cccc(C(C)(O)c2nc(/C=C/c3ccccc3)cs2)c1 (stereo not given),.,-18%,.,.,.,.,.,.
CCc1ccccc1NC(=O)CSc1nc2c(oc3ccccc32)c(=O)n1-c1ccccc1,-11%,.,-17%,2%,-8%,.,.,.
O=C(NCc1ccco1)C1CC(c2ccc(Cl)c(Cl)c2)=NO1 (stereo not given),-4%[2.34 µM],-3%,15%,1%,12%,15%,.,.
COc1cccc(-c2nn(C)c3sc(C(=O)NCc4ccc(C)o4)cc23)c1,-4%,?,-4%,?,-1%,3.5µM*,24µM*,.
CCOC(=O)C[n+]1c(C)sc2ccc(OC)cc21,?,27µM*,-19%,?,28µM*,1µM*,6.6µM*,i
O=C(CC(Nc1ccc(F)cc1)C(=O)O)c1ccccc1 (stereo not given),-1%,-22%,3%,?,?,2.2µM*,15µM*,i
COc1cc(C(=O)N2CCc3c([nH]c4ccccc34)C2c2ccc(C)cc2)cc(OC)c1OC (stereo not given),0%,.,-11%,12%,-7%,.,.,.
Cn1c(=O)c2c(nc(N3CCOCC3)n2Cc2ccc(Br)cc2)n(C)c1=O,-4%,.,-1%,-5%,3%,.,.,.
COc1ccccc1C1=Nn2c(COc3ccccc3)nnc2SC1,?,.,-27%,.,?,14µM*,11µM*,.
